Hits are enriched below; roughly 19% of the tested compounds scored in any of these assays.
TDP1 inh: inhibitors of human tyrosyl-DNA phosphodiesterase TDP1 | Q9NUW8 | recombinant TDP1, AlphaScreen DNA substrate cleavage | Potency, µM (doses to about 130 µM), without a hit: at the top dose activity change, negative = inhibition, hits mostly inhibitors | 0.28% of 350,000 active | AID 485290; note: potency is the fitted concentration of half-maximal effect; nearly all actives have a fitted effect of over 40% in size
Target sequence (Q9NUW8 whole entry, looked up): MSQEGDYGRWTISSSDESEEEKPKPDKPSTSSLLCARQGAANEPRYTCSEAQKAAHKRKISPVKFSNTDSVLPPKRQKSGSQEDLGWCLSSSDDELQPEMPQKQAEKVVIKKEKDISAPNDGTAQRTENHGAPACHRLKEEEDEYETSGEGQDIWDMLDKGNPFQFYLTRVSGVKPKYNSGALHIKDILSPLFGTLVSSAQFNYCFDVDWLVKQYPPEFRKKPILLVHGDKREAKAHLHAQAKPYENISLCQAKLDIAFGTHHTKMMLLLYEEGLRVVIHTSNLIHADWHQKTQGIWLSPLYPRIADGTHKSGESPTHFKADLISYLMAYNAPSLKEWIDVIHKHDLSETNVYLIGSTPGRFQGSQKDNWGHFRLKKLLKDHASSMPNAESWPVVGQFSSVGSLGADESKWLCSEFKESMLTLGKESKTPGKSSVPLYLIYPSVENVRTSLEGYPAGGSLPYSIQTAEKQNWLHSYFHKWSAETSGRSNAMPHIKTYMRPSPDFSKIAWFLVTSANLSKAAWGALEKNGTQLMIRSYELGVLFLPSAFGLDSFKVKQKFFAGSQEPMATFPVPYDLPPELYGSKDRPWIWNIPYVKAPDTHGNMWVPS
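Recombinant human Tdp1 (E. coli-expressed, 1 nM final) preincubated with compounds 15 min at room temperature, then 5'-biotin/3'-phosphotyrosine-FITC DNA substrate (15 nM final) added for 5 min. AlphaScreen beads (10 ug/ml final) added 10 min; cleavage lowers signal.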
Giardia killer: Giardia lamblia killing | Giardia lamblia trophozoite viability | 0.15% of 340,000 active | AID 540267 | activity change, % at 7.66 µM, hits read low; in the data active = activity change below about -80%; inconclusive = between about -30% and that limit;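 note: parasites exposed to compound for two days anaerobically before the ATP read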
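Luminescent ATP signal served as the viability read-out, measured 15-30 min after adding ATP detection reagent to trophozoites that had been incubated with compounds for 48 hrs at 37 deg C anaerobically at 100 cells/well.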
DT40 TDP1 CPT: growth inhibition of DT40 Tdp1-/-;hTDP1 cells with camptothecin (screen for TDP1 inhibitors) | Potency, µM (highest dose often 46.2 µM), inactives show top-dose activity change, negative = growth inhibition, actives largely listed as inhibitors | 12% of 420,000 active | AID 686979 | chicken DT40 Tdp1-/-;hTDP1 cells + 20 nM CPT, ATP luminescence, 48 h; note: potency is the fitted concentration of half-maximal effect; nearly all actives have a fitted effect of over 55% in size
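Chicken DT40 Tdp1-/- cells complemented with human TDP1, 400 cells/well, exposed to compounds plus 20 nM camptothecin for at least 48 h at 37 C; viability read as ATP content by CellTiter-Glo luminescence.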
ELG1 DNA repair: inhibitors of ELG1-dependent DNA repair in HEK293T cells; HEK293T ELG1-luciferase reporter, luminescence, 16 h; DNA damage induced by 5-fluorouridine; 2.3% of 330,000 active; Potency, µM (series often up to 46.1 µM), inactives show at the top dose activity change, negative = inhibition, actives largely listed as inhibitors; note: potency is the fitted concentration of half-maximal effect; nearly all actives have a fitted effect of over 55% in size
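Quantitative HTS, concentration-response format. 2,000 cells/well co-treated with 5-fluorouridine and compound, 16 hr in 5% CO2 at 37 °C; ONE-Glo luminescence read after 30 min.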
IL1B secr inh: inhibitors of inflammasome signaling (IL-1 beta secretion); THP-1 LPS/ATP IL-1B secretion, AlphaLISA, 16 h; stronger effect = lower value; activity change, % at 57.5 µM; 4.7% of 360,000 active; in the data active = activity change below about -50%; inconclusive = mostly about -30% to -49%
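THP-1 cells pretreated 1 hr with compounds (up to 57.5 uM final), then stimulated with LPS (250 ng/mL final) plus ATP (1.25 mM final); secreted IL-1B measured by AlphaLISA after 16 hr, decreased signal indicating inhibition.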
TDP1 cell noCPT: qHTS for Inhibitors of human tyrosyl-DNA phosphodiesterase 1 (TDP1): qHTS in cells in absence of CPT. Potency, µM (top dose mostly 46.2 µM), for inactives: top-dose activity change, negative = growth inhibition, usual class: inhibitors. AID 686978, 2013. 15% of 420,000 active. DT40 Tdp1-/- hTDP1 cells, no CPT, ATP luminescence, 48 h; note: potency is the fitted concentration of half-maximal effect; nearly all actives have a fitted effect of over 55% in size
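Stably hTDP1-transfected Tdp1-null chicken DT40 cells were treated with library compounds minus camptothecin and grown for at least 48 hr at 37 °C, after which cellular ATP was quantified by luminescence.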
Active calls of the source: *; ? = inconclusive; nt = no result shown; ! = a repeat was not active; [ ] = remark or other dose. Unless noted, calls come from the whole dose curve; as a rule, active = well fitted curve in the direction sought with a large enough effect; inconclusive = small, poorly fitted or top-dose-only effect, or another doubt; inactive = no such curve, though single readings can be large; an effect the other way counts as inactive or inconclusive. % is set by controls: 0 for no effect and ±100 for the full control effect.

SMILES	TDP1 inh	Giardia killer	DT40 TDP1 CPT	ELG1 DNA repair	IL1B secr inh	TDP1 cell noCPT
CCCn1c(N)c(N(CCOC)C(=O)/C=C/c2cccc(Cl)c2)c(=O)[nH]c1=O	-6%	-14	11%	3%	-16	15%
CC1(C)C(=O)Nc2ccccc2N1C(=O)Cn1ncc(Cl)c(Cl)c1=O	2%	6	23µM*	?	-99*	23µM*
O=C(CCn1nc(-c2ccccc2)c2ccccc2c1=O)N1CCN(c2ccccc2)CC1	12%	-7	16µM*	?	?	23µM*
COc1ccc2c(c1)O[C@H](c1ccc3c(c1)OCO3)[C@@H](OC(=O)Nc1ccc(OC(F)F)cc1)C2=O	10%	nt	nt	nt	nt	nt
Fc1ccccc1-n1ncc2c1ncn1nc(COc3ccc(Cl)cc3)nc21	1%	nt	?	nt	nt	-27%
Cc1ccc2[nH]c3c(N4CCOCC4)ncnc3c2c1	-2%	-11	?	-20%	-20	?
Cn1c(=O)c2c(nc(SCC(=O)Nc3ccc(F)cc3F)n2Cc2ccccc2)n(C)c1=O	-2%	nt	?	nt	nt	?
COc1ccc(-c2cc(C(F)(F)F)n3nc(C(=O)NCCN4CCOCC4)cc3n2)cc1	0%	8	?	-1%	-18	?
CC1(C)CNC(=O)c2sc(N3CCOCC3)nc2C1	0%	-21	8.2µM*	nt	-17	21µM*
C/C(=N\NC(=O)c1nnn(-c2nonc2N)c1C(C)C)c1ccc2ccccc2c1	-6%	-1	9%	?	-12	?
CCCNS(=O)(=O)c1ccc(CCC(=O)N2CCN(c3ccc(F)cc3)CC2)cc1	1%	5	?	?	0	?
CCCCN(CC)C(=O)c1nn(-c2ccc(OC)cc2)c(=O)c2c1c1ccccc1n2C	-2%	nt	?	nt	nt	23µM*
Cc1cc(C)c(C)c(S(=O)(=O)N2CCN(C(=O)c3cc(=O)[nH]c4ccccc34)CC2)c1C	1%	3	?	?	0	13µM*
CCOC(=O)c1cc2c(=O)n3cccc(C)c3nc2n(CC(C)C)c1=NC(=O)c1ccco1	-3%	8	?	13%	-4	21µM*
CC(C)N1CCN(c2ccc(OC[C@@H]3CO[C@@](Cn4cncn4)(c4ccc(Cl)cc4Cl)O3)cc2)CC1	6%[56.1 µM]	nt	nt	nt	nt	nt
Nc1nonc1-c1nc2ccccc2n1Cc1cccc(Cl)c1	3%[12.3 µM]	nt	-6%	nt	nt	10%
COc1cc(/C=N/Nc2nc(N3CCCC3)nc(N3CCCC3)n2)ccc1OCc1ccccc1F	7%	-3	16µM*	?	-13	21µM*
O=C(Nc1ccccc1Cl)c1cc(C2CCCCN2C(=O)c2ccccc2)on1 (centres undefined)	nt	nt	29µM*	nt	9	?
COc1ccc(/C=C2\CCC(C3CCCC3)C2=O)cc1Cn1cccn1 (centres undefined)	5%	0	18µM*	-21%	-80*	?
COc1cccc(/C=N/NC(=O)c2cnn(-c3ccccc3)c2N)c1	nt	-24	?	?	55	21µM*
O=S(=O)(Nc1ccc(-c2cn3c(n2)SCC3)cc1)c1cc(F)ccc1F	nt	nt	-14%	nt	-18	?
Cc1ccccc1C(=O)N1CCC(C(=O)Nc2ccc(F)cc2)CC1	1%	-12	-8%	-1%	-15	-5%
Cc1cccc(-c2ccc3c(c2)C2CC3CCN2Cc2ccc3c(c2)OCO3)c1 (centres undefined)	nt	31	?	nt	46	?
O=c1c2c3c(sc2nnn1Cc1ccc(F)cc1)CCCC3	-5%	nt	?	nt	nt	?
Cc1ccc(-c2cc(C(=O)N/N=C/C(Br)=C/c3ccccc3)n[nH]2)o1	10%	28	12µM*	-27%	?	10µM*
SMILES	TDP1 inh	Giardia killer	DT40 TDP1 CPT	ELG1 DNA repair	IL1B secr inh	TDP1 cell noCPT
O=C(NCc1ccco1)c1ccc2c(c1)N(Cc1ccc(F)cc1)C(=O)c1ccccc1S2(=O)=O	2%	nt	?	nt	nt	15µM*
CCC1CN2CCc3cc(OC)c(OC)cc3C2CC1CC1c2cc(OC)c(OC)cc2CCN1C(=O)C(Cc1c[nH]c2ccccc12)NC(=O)OC(C)(C)C (centres undefined)	nt	-3	6.5µM*	nt	-30	5.8µM*
Cc1ccsc1C(=O)OCC(=O)NCc1cccs1	nt	nt	5%	nt	22	-21%
CCN(CC(=O)Nc1ccc(NC(C)=O)cc1)C(=O)CCCc1nc2ccccc2c(=O)[nH]1	-10%[0.505 µM]	-1	-5%	-6%	21	7%
CCOc1ccc(S(=O)(=O)N(C(C)=O)c2ccc3oc(C)c(C(=O)OC)c3c2)cc1	nt	nt	1.3µM*	nt	nt	0.58µM*
O=C1CN(C(=S)NC(=O)c2ccc(-c3ccccc3)cc2)CCN1	3%	-26	4%	?	0	-1%
O=C(Nc1ccc(Cl)cc1)N1CCC(CN2CCCCCC2)CC1	-4%	nt	?	nt	nt	23µM*
Cc1ccc(-c2nn3c(C)nnc3c3ccccc23)cc1S(=O)(=O)NCC(C)O (centres undefined)	7%	nt	?	nt	nt	-59%
COc1cc(C2c3c(-c4ccccc4)n[nH]c3C(=O)N2c2ccccc2)ccc1O (centres undefined)	5%	-8	?	-13%	-23	?
Cc1ccc(NC(=S)N(CCN2CCOCC2)Cc2cc3cc4c(cc3[nH]c2=O)OCCO4)cc1	nt	-9	?	-27%	-24	?
OCCNCc1cccc(OCc2ccc(Cl)cc2)c1	8%	8	?	16%	-56*	?
C[C@H](NC(=O)Cc1cc(F)cc(F)c1)C(=O)N[C@@H](C(=O)OC(C)(C)C)c1ccccc1	4%	nt	nt	nt	nt	nt
CCN1CCC[C@H]1CNC(=O)c1c(OC)ccc(Br)c1OC	9%	11	33µM*!	8%	3	30µM*!
CCOC(=O)C1=C(C)NC(=O)NC1c1ccc2c(c1)OCO2 (centres undefined)	-6%	4	-1%	19%	-11	-3%
CCOc1ccc(N=Nc2ccc(N)cc2N)cc1	20%	nt	?	nt	nt	?
CC1CCN(C(=O)CSc2nc(-c3ccc(F)cc3)cc(C(F)(F)F)n2)CC1	-3%	nt	21µM*	nt	nt	?

Assay outcomes as filed in PubChem.
